Results filed as inconclusive are left out. The source made the active and inactive calls. Calls come from the whole dose curve; as a rule, active = well fitted cell-killing curve with a large enough effect in the repeat runs; inconclusive = weak or mixed curves, or effect the other way; inactive = flat fitted curve, though single readings scatter.
% is set by controls: 0 for no effect and ±100 for the full control effect; potency is the fitted concentration of half-maximal effect.

This assay in a line: cAMP Responsive Elements (CRE) small molecule antagonists, cell-based qHTS assay: qHTS cell viability counter screen (AID 2060913). Note: nearly all actives have a fitted effect of over 40% in size. To be noted: CRE-bla HEK293T viability, CellTiter-Glo luminescence, 5 h; series mostly up to 92.4 µM; viability change, negative = cytotoxic: at the top concentration. The gist of the method: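 Viability of NKH477-stimulated (0.25 uM final) CRE-bla HEK293T cells is measured by CellTiter-Glo luminescence following 3 hrs compound exposure at 37 C.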
(In general: Quantitative high-throughput screening tests each substance at several concentrations.)
On to `Nc1cnn([C@@H]2O[C@H](CO)[C@@H](O)[C@H]2O)c(=O)n1`, for which the “viability change, negative = cytotoxic” value is -15.4% (inactive).

Take `CC[N+](C)(CC)CCOC(=O)C1c2ccccc2Oc2ccccc21`: the “viability change, negative = cytotoxic” value is -1.18% [at 42.5 µM] (inactive).

With `CCCCc1ccc2nc(NC(=O)OC)[nH]c2c1`, the “viability change, negative = cytotoxic” value was -0.0525% [at 42.5 µM] (inactive).

`O=Cc1ccc(C(=O)O)cc1`: the “viability change, negative = cytotoxic” value is 4.73% (inactive).

Turning to `O=C(O)c1ccccc1-n1cc(C(=O)O)c(=O)c2cc(Nc3c(F)cc(F)cc3Cl)c(Cl)cc21`, the “viability change, negative = cytotoxic” value was 0.0638% (inactive).

As to `O=C(O)c1cc(C(=O)O)c(C(=O)O)cc1C(=O)O`, the “viability change, negative = cytotoxic” value is -2.88% (inactive).

On to `O=C1CCCCCCCCCCCCCC1`, for which the “viability change, negative = cytotoxic” value was 5.79% (inactive).

As for `CCOC(=O)Oc1ccc(CCNC(=O)[C@H](CCSC)NC(C)=O)cc1OC(=O)OCC`, the “viability change, negative = cytotoxic” value was -1.42% [at 42.5 µM] (inactive).

`OC(CN1CCC(Cc2ccc(F)cc2)CC1)c1ccc(Cl)cc1` (stereo not given): the “viability change, negative = cytotoxic” value is 1.38% [at 42.5 µM] (inactive).

Consider `CO[Si](OC)(c1ccccc1)c1ccccc1`, for which the “viability change, negative = cytotoxic” value was -1.54% (inactive).

With `Cc1oc(-c2ccccc2)nc1CCOc1cccc2c1ccn2CCC(=O)O`, the “viability change, negative = cytotoxic” value was -9.58% (inactive).

`C=CCN1C[C@H](C(=O)N(CCCN(C)C)C(=O)NCC)C[C@@H]2c3cccc4[nH]cc(c34)C[C@H]21`: the “viability change, negative = cytotoxic” value was -0.554% [at 42.5 µM] (inactive).

As for `Cc1cc(CC(=O)O)n(C)c1C(=O)c1ccc(Cl)cc1`, the Potency entry is “inactive”.

In the case of `CCC(C)(CN(C)C)OC(=O)c1ccccc1` (stereo not given), the “viability change, negative = cytotoxic” value was -0.727% [at 42.5 µM] (inactive).

With `c1cnc2cc3c(cc2n1)C1CNCC3C1`, the “viability change, negative = cytotoxic” value is 5% [at 42.5 µM] (inactive).

Turning to `O=C(NOCC1CC1)c1ccc(F)c(F)c1Nc1ccc(I)cc1Cl`, the “viability change, negative = cytotoxic” value was -16.3% [at 42.5 µM] (inactive).

For `CCCCCCCC`, the “viability change, negative = cytotoxic” value was 1.27% (inactive).

Turning to `CCCCCCCCC(CO)CCCCCC` (stereo not given), the “viability change, negative = cytotoxic” value was -1.19% (inactive).

As for `Cc1cc(O)c2c(c1)C(=O)c1cc(O)cc(O)c1C2=O`, the Potency entry is “inactive”.

For the molecule `CCCCC(CC)COP(=O)(OCC(CC)CCCC)OCC(CC)CCCC` (stereo not given), the Potency entry was “inactive”.

On to `CS(=O)(=O)O`, for which the “viability change, negative = cytotoxic” value was 2.36% (inactive).

`CC(=O)Oc1ccc(C2(c3ccc(OC(C)=O)cc3)C(=O)Nc3ccccc32)cc1`: the “viability change, negative = cytotoxic” value was -4.2% [at 42.5 µM] (inactive).

For the molecule `CCC(C(=O)O)c1ccc(N2Cc3ccccc3C2=O)cc1` (stereo not given), the “viability change, negative = cytotoxic” value was -4.24% [at 42.5 µM] (inactive).

As for `CS(=O)(=O)c1ccc(-c2cn3ccccc3n2)cc1`, the Potency is 26.6 µM (active).

For the molecule `CCn1ccnc1CC1COc2ccccc2O1` (stereo not given), the “viability change, negative = cytotoxic” value is 7.74% [at 42.5 µM] (inactive).

In the case of `CC(CN=Cc1ccccc1O)N=Cc1ccccc1O` (stereo not given), the “viability change, negative = cytotoxic” value was 0.251% (inactive).

On to `Cc1ccc(S(=O)(=O)NC(=O)NC2CCCCCCC2)cc1`, for which the “viability change, negative = cytotoxic” value is 1.89% [at 42.5 µM] (inactive).

Regarding `CC(C)COC(=O)c1ccc(O)cc1`, the “viability change, negative = cytotoxic” value is -6.04% (inactive).

For the molecule `C=C(C)C(=O)OCCOP(=O)(O)O`, the “viability change, negative = cytotoxic” value was -2.92% (inactive).

Take `Cc1cc(C)cc(OCC2CNC(=O)O2)c1` (stereo not given): the “viability change, negative = cytotoxic” value was 3.35% [at 42.5 µM] (inactive).

On to `C(=C\c1ccccc1)/c1ccccc1`, for which the “viability change, negative = cytotoxic” value was -16% (inactive).

As for `OC[C@@H](O)[C@H](O)[C@@H](O)[C@@H](O)CO`, the “viability change, negative = cytotoxic” value was -6.69% (inactive).

Turning to `CCCOCCOCCO`, the “viability change, negative = cytotoxic” value was -0.436% (inactive).

As to `O=C(O)Cc1cc(I)c(Oc2cc(I)c(O)c(I)c2)c(I)c1`, the “viability change, negative = cytotoxic” value was -16.9% [at 42.5 µM] (inactive).

In the case of `C=CC(=O)CC`, the “viability change, negative = cytotoxic” value was -6.99% (inactive).

Regarding `Cc1cc(O)c(C(C)(C)C)cc1C(C)(C)C`, the Potency is 43.3 µM (active).

Regarding `COC(=O)c1cc(C(=O)OC)cc(S(=O)(=O)O)c1`, the “viability change, negative = cytotoxic” value is 7.5% (inactive).

For the molecule `OC(CCl)CCl`, the Potency result is “inactive”.

Consider `CCCCCCCCCO`, for which the “viability change, negative = cytotoxic” value was -7.34% (inactive).

Turning to `C=CC(C)(CCC=C(C)C)OC(C)=O` (stereo not given), the Potency result was “inactive”.
